High-throughput results: PubChem BioAssay, National Center for Advancing Translational Sciences (NCATS)
HPGD block: blocks human HPGD enzyme activity; Potency, µM, without a hit: at the top dose activity change, negative = inhibition, hits mostly inhibitors; purified HPGD, NADH fluorescence kinetic, PGE2 substrate; hit rate 4.3% among 150,000; AID 894; active means well fitted inhibition curve with a large enough effect, not every such curve was filed as active; inconclusive means small, poorly fitted or top-dose-only effect, or another doubt; inactive means no such curve, though single readings can be large or run the other way; further: potency means the concentration at half of the fitted maximal effect; on the % scale 0 is the no-effect control and ±100 the full control effect
Target sequence (P15428 whole entry, looked up): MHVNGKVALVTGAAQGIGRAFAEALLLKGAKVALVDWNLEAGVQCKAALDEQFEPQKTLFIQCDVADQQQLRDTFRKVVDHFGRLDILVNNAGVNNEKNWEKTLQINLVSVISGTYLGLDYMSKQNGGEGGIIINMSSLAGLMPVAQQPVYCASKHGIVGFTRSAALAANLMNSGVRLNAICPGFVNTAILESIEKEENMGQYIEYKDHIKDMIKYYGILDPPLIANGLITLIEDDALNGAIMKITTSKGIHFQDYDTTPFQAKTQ
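NADH formation kinetics: reaction with 30 uM PGE2 and 1 mM NAD+ (final), 20 nM enzyme, Tris-HCl pH 8 with Tween 20, after 15 min compound preincubation at room temperature. Fluorescence change, last versus first of five reads.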
HTT ATP protect: Huntington cell model cytoprotection by ATP luminescence | PC12 HTT-Q103 induced, cytoprotection, ATP luminescence, 40 h | Potency, µM (series often up to 56.4 µM), inactives show cytoprotection (ATP increase), hits mostly activators | hit rate 0.14% among 230,000 | AID 1471; further: potency means the concentration at half of the fitted maximal effect; % of control where 0% means no effect; nearly all actives have a fitted effect of over 45% in size
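Readout: ATPlite luminescence (ATP level). Model: stable PC12, inducible Htt exon1 Q103-GFP. Inducer: tebufenozide, 100 nM final. Compounds: dose series. No G418 in medium.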
ALDH1A1 block: inhibitors of human aldehyde dehydrogenase 1A1 | P00352 | Purified ALDH1A1, NADH fluorescence, propionaldehyde substrate | Potency, µM (titrated, usually from 75.3 µM), for the others: at the top dose activity, negative = inhibition, most hits filed as inhibitors | hit rate 7.3% among 220,000 | AID 1030; active means well fitted inhibition curve with a large enough effect, not every such curve was filed as active; inconclusive means small, poorly fitted or top-dose-only effect, or another doubt; inactive means no such curve, though single readings can be large or run the other way;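 further: potency means the concentration at half of the fitted maximal effect; plate controls were no enzyme wells and a reference inhibitor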
Target sequence (P00352 whole entry, looked up): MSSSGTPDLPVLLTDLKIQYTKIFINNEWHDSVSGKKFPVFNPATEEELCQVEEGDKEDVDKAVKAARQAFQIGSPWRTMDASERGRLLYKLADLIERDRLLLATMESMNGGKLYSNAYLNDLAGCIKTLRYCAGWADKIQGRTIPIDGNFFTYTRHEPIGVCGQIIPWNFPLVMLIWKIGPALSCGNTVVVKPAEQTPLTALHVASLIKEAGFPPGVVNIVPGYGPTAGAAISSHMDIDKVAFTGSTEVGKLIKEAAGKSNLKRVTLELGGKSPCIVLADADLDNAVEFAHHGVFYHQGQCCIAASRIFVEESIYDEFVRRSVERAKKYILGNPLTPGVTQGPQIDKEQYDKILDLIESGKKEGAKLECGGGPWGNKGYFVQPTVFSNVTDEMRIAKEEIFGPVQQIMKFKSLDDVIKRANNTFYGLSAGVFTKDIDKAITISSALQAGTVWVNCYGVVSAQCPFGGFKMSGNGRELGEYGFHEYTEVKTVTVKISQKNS
HttQ103 aggreg: inhibitors of mutant huntingtin aggregate formation in PC12 cells. PC12 HttQ103-GFP aggregates, Acumen cytometry, 40 h. Potency, µM (titrated, usually from 46.1 µM), for inactives: top-dose activity change, negative = inhibition, hits mostly inhibitors. hit rate 1.1% among 220,000. AID 1688; further: potency means the concentration at half of the fitted maximal effect; on the % scale 0 is the no-effect control and ±100 the full control effect; nearly all actives have a fitted effect of over 60% in size
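PC12 cells with ecdysone-inducible HTT exon1 Q103-GFP, induced by 100 nM tebufenozide, given compounds in a concentration series. GFP aggregates (1–25 um, 6 SD above background) counted in lysates by laser-scanning cytometry, 488 nm excitation.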
PNC inhibitor: blocks assembly of the perinucleolar compartment. AID 2417. PC3M PTB-GFP, PNC prevalence imaging, 16 h; stronger effect = lower value. activity change (PNC), negative = inhibition, % at 10 µM. hit rate 3.1% among 140,000;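 active means readout at or below -70, meaning at least 70% loss of cells showing the perinucleolar compartment, a nuclear body marking cancer cells; inconclusive means readout between -30 and a set limit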;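 further: plate controls were DMSO wells for no effect and camptothecin positive control wells for full effect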
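PC3M cells stably expressing PTB-GFP, 750–1000 cells/well, treated 16 h at 37 °C with compound (23 nl of library stock), in duplicate. After paraformaldehyde fixation and Hoechst stain, imaged at 20x; PNC prevalence scored by image analysis.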
CBFb-RUNX1 inh: inhibitors of human CBF-beta and RUNX1 interaction; AlphaScreen CBFb-His/RUNX1-biotin binding, biochemical; Potency, µM (doses to about 59.8 µM), for inactives: top-dose activity, negative = inhibition, hits mostly inhibitors; 230,000 tested, under 10 active; Q01196+Q13951; further: % of control where 0% means no effect
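CBFb-His/RUNX1-biotin, 30 nM each, preincubated 20 min RT; compound 15 min RT; Ni + streptavidin beads 50 ng each, 90 min RT; AlphaScreen read.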
Active calls of the source: *; ? = inconclusive; · = not tested or not shown; [ ] = dose if it differs, or a comment. The list is not random: actives were taken first. Their share in the collection is about 11%. Unless noted, the call rests on the fitted dose curve; in most records, active means well fitted curve in the direction sought with a large enough effect; inconclusive means small, poorly fitted or top-dose-only effect, or another doubt; inactive means no such curve, though single readings can be large; an effect the other way counts as inactive or inconclusive.

SMILES | HPGD block | HTT ATP protect | ALDH1A1 block | HttQ103 aggreg | PNC inhibitor | CBFb-RUNX1 inh
Cc1ccnc(SCCn2c(N3CCOCC3)nc3c2c(=O)[nH]c(=O)n3C)n1 | · | -5%[0.074 µM] | · | · | · | ·
c1ccc2c(c1)CC(N1CCN(c3cccc4c3OCCO4)CC1)C2 | -11% | · | 22µM* | · | · | -2%
COC(=O)C1=C[C@@H](C(=O)OC)C2C3=C(C(=O)[C@]2(C)NC(=O)c2ccccc2)[C@H](C)[C@@H]2C(=O)N(C)C(=O)[C@@H]2[C@@H]3C1 (some centres undefined) | · | · | · | · | · | 11%
COc1ccc(NC(=O)CCc2nc(-c3ccc(C)cc3)no2)c(OC)c1 | -8% | -15% | ? | 16% | -103* | 0%
Cc1cc(C)n(CC(=O)N/N=C/c2cc(Br)cc([N+](=O)[O-])c2O)n1 | · | · | 20µM* | 12% | · | 3%
COCCCNc1nc(=S)[nH]c2cc(OC)c(OC)cc12 | 14µM* | -16% | -8% | 4% | -7 | -7%
COCCn1c(=O)c(-c2ccccc2)nc2cnc(Oc3ccccc3)nc21 | ? | -59% | ? | · | · | ·
C[C@@]1(O)CCOC(=O)C1 | -1% | 3%[40.3 µM] | 1%[20.9 µM] | · | · | 3%[21.7 µM]
CCSc1nnc(NC(=O)C(C)(C(F)(F)F)C(F)(F)F)s1 | -15% | -44% | 2% | 25µM* | 17 | 5%
CC(C)Cn1c(Br)nc2c1c(=O)n(CCC#N)c(=O)n2C | 18µM* | 2%[0.074 µM] | -5% | 0% | -123* | 2%
O=C(c1ccc2c(c1)OCO2)N1CCN(c2ccc(C(F)(F)F)cn2)CC1 | -29% | 20%[10 µM] | ? | -21% | 48 | 17%
N#C/C(=C\c1ccc[nH]1)S(=O)(=O)c1ccccc1 | 4.5µM* | -10%[0.074 µM] | 6% | -11% | 12 | 6%
COc1cccc(C2=Nn3c(nnc3-c3ccc(OC)cc3OC)SC2)c1 | · | · | · | · | · | 3%
CCCC(=O)NC(c1cccs1)c1cc(Cl)c2cccnc2c1O (centres undefined) | · | -35%[10 µM] | ? | -1%[9.22 µM] | · | -11%
Cc1sc2ncnc(OCC(=O)N3CCN(C(=O)c4ccco4)CC3)c2c1C | · | -20%[10 µM] | 3.2µM* | -4% | · | 9%
Cc1ccc(Sc2cncc3sc(C(N)=O)cc23)cc1 | · | · | · | · | · | 18%
C=C(C)C1CCC(C)C(OC(C)=O)C1 (centres undefined) | · | · | · | · | · | 6%
O=C(CCc1ccccc1)N1CCN(c2ccc([N+](=O)[O-])cc2)CC1 | · | -29% | 2.2µM* | -10% | · | 11%
COc1ccc(Cn2nnnc2CN2CCC(O)(c3ccccc3F)CC2)cc1 | · | 18%[10 µM] | 8.9µM* | 0%[9.22 µM] | · | ?
CC(=O)NC(Cc1ccccc1)C(=O)N1CCN(C(=O)c2ccco2)CC1 (centres undefined) | -13% | -5%[10 µM] | 10µM* | 25% | 57 | -1%
C=CCn1c(C)cc(-c2csc(N)n2)c1C | -6% | -18% | -3% | 10% | 0 | -16%
O=C(NCC1CCCO1)c1ccc(COc2ccc(F)cc2)o1 (centres undefined) | 25µM* | -4% | 10µM* | -11% | -20 | 4%
Cc1nn(C(C)C(=O)c2cccc(Cl)c2)c(C)c1[N+](=O)[O-] (centres undefined) | · | -30%[10 µM] | 2% | 29% | · | -2%
COc1ccc(CC(=O)N2CC3(C)CC2CC(C)(C)C3)cc1 (centres undefined) | -30% | -25% | ? | 9% | -10 | 2%
COc1ccc(CCNC(=O)CSc2nc(-c3ccco3)cc(C(F)(F)F)n2)cc1OC | -9% | 12%[10 µM] | -10% | -2% | ? | 0%
SMILES | HPGD block | HTT ATP protect | ALDH1A1 block | HttQ103 aggreg | PNC inhibitor | CBFb-RUNX1 inh
Cc1csc(SCC(=O)Nc2ccc(S(=O)(=O)N3CCCC3)cc2)n1 | -18% | 1%[10 µM] | 14µM* | 5%[9.22 µM] | 15 | -3%
CC(C)NC(=O)CSc1nc2ccccc2n1-c1ccccc1 | -9% | 2%[1.9 µM] | ? | -5% | 9 | 4%
CC1CCN(C(=O)c2cc(-c3ccc(Cl)c(Cl)c3)on2)CC1 | 14µM* | 6%[10 µM] | ? | -33% | 216 | 2%
O=C(O)c1ccccc1-c1c2ccc(=O)cc-2oc2cc(O)ccc12 | ? | -125% | -7% | 0.032µM* | · | 0%
Cn1c(NC(=O)COc2ccccc2)cc(=O)n(C)c1=O | -7% | -1% | 25µM* | 4% | 50 | 6%
NC(=S)Cc1nc(-c2ccc(Cl)cc2)cs1 | · | ? | 2µM* | -9% | · | -9%
CCOC(=O)CC12CN3CN(C1)CC(CC(=O)OCC)(C3)C2=O | 3% | -13%[10 µM] | 12% | -9% | ? | 6%
O=C(CN1C(=O)NC2(CCCC2)C1=O)Nc1ccccc1F | 0% | -11% | 8% | -5% | ? | 3%
CC(Oc1ccc(O)cc1)(P(=O)(O)O)P(=O)(O)O | 1% | 9% | 0% | · | · | 1%[21.7 µM]
CO/N=C\c1ccc(C(=O)N2[C@H](c3ccc(C)cc3)[C@@H](C)CC[C@H]2C(=O)OC)cc1 | · | -7%[10 µM] | 5%[13.5 µM] | · | · | 4%[13.1 µM]
CCc1nnc(NCC(=O)N2CCc3ccccc32)s1 | -9% | 22% | 25µM* | 4% | ? | -15%
NS(=O)(=O)c1cccc2c1c([N+](=O)[O-])cc1[nH]c(=O)c(=O)[nH]c12 | 16µM* | -2% | -3% | · | · | ?
c1ccc(COC2CCCN(Cc3nc(-c4cnccn4)no3)C2)cc1 (centres undefined) | · | -20% | -1% | 11% | · | 12%
CC[C@H](C)[C@H](NC(=O)[C@H](C)NC(=O)[C@H](CC(=O)O)NC(=O)[C@H](CO)NC(=O)[C@@H](N)Cc1cnc[nH]1)C(=O)N[C@@H](Cc1ccccc1)C(=O)N[C@H](C(=O)N[C@@H](CCC(N)=O)C(=O)N[C@@H](CCC(N)=O)C(=O)N[C@@H](Cc1ccc(O)cc1)C(=O)N[C@@H](CO)C(=O)N[C@@H](CCCCN)C(=O)N[C@@H](CC(C)C)C(=O)N[C@@H](CC(C)C)C(=O)N[C@@H](C)C(=O)N[C@@H](CCCCN)C(=O)N[C@@H](CC(C)C)C(=O)N[C@@H](C)C(=O)N[C@@H](CC(C)C)C(=O)N[C@@H](CCC(N)=O)C(=O)N[C@@H](CCCCN)C(=O)N[C@@H](Cc1ccc(O)cc1)C(=O)N[C@@H](CC(C)C)C(=O)N[C@@H](C)C(=O)N[C@@H](CO)C(=O)N[C@H](C(=O)N[C@@H](CC(C)C)C(=O)NCC(=O)N[C@@H](CO)C(=O)N[C@@H](CCCNC(=N)N)C(=O)N[C@H](C(=O)N[C@@H](CO)C(=O)N1CCC[C@H]1C(=O)N1CCC[C@H]1C(=O)N1CCC[C@H]1C(N)=O)[C@@H](C)O)[C@@H](C)CC)[C@@H](C)O | · | · | · | · | · | 23%
CC(C)c1cc(C(=O)NCCc2ccccc2)no1 | · | -33% | -3% | 7% | · | 6%
O=C(c1ccncc1)N1CCC2(CCCN(Cc3nccs3)C2)CC1 | -4% | ? | 8% | · | · | ·
COc1ccc(C(c2sc3nc(C)nn3c2O)N2CCc3ccccc3C2)cc1 (centres undefined) | 22µM* | 13%[10 µM] | ? | -9% | 21 | 1%
Cc1ccc(C)c(S(=O)(=O)N2CCC(c3nc4c(nnn4Cc4ccc(F)cc4)c(=O)[nH]3)CC2)c1 | 13µM* | -62% | -10% | ? | -20 | -13%
O=C(N/N=C/C(Cl)=C/c1ccccc1)c1ccco1 | · | -5%[10 µM] | -16% | 10%[9.22 µM] | · | 5%
O=C(/C=C/c1ccco1)NCc1ccco1 | · | 8%[10 µM] | · | -18%[9.22 µM] | · | ?
Nc1cc(S(=O)(=O)O)ccc1O | -6% | -5% | ? | · | · | ?
CCCCC(NS(=O)(=O)c1ccc(OC)cc1)C(=O)O (centres undefined) | -8% | 8% | ? | 20% | -100* | 4%
Cc1ccc(C(=O)Cn2c3c(sc2=N)CCCC3)cc1 | -19% | -186% | ? | · | · | 10%
Cn1cnnc1SCC(=O)c1ccc2c(c1)OCCO2 | -22% | -51%[10 µM] | 8.9µM* | ? | 14 | -2%
CCNc1ncc2nc(-c3cn(C)c4ccccc34)c(=O)n(-c3ccccc3)c2n1 | · | 24% | 12% | · | · | ·
